# In PubChem BioAssay (EPA / NIEHS):
# Results filed as inconclusive are left out. Active and inactive are the calls of the source. Rule for the calls: active = hit-call score of the fitted dose curve at least 0.9, where 1 is the maximum; inconclusive = response in the unintended direction; inactive = score below 0.9.
# Target: Estrogen receptor (Homo sapiens) (UniProt P03372)
# Test: NVS_NR_hER: NovaScreen (NVS) Nuclear Receptor Binding Assay for human Estrogen Receptor (ER) (AID 2283348)
# Summary of the method: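 Scintillation signal from bound radioligand was measured 18 hours after chemical addition to cell-free MCF7 protein extracts, with DMSO as baseline. Activity was scored as signal loss; compounds ran first at 25 uM in duplicate.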
# Chain of Estrogen receptor (Homo sapiens) (P03372 whole entry, looked up, the tested form may be a part): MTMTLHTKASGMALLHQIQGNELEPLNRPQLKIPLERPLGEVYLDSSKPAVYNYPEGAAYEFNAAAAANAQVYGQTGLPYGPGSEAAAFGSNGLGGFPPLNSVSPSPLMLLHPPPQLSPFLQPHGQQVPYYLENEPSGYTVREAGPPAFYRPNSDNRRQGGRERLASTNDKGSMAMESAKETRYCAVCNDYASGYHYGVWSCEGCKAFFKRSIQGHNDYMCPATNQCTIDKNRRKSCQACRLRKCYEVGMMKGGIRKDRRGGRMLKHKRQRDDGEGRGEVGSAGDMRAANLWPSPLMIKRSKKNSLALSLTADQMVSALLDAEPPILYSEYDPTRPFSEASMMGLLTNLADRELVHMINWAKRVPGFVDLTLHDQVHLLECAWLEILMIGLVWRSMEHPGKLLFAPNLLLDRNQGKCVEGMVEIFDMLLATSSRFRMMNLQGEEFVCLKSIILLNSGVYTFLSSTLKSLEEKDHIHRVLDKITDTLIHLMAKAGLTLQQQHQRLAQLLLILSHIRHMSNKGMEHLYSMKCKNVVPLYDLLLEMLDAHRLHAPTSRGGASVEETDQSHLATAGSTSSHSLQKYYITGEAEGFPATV
row,SMILES,outcome
1,NC(=O)N(O)[C@@H]1C=C[C@H](Oc2cccc(Oc3ccc(F)cc3)c2)C1,inactive
2,CCc1nn(C2CCCCC2)c2cc(C3(C#N)CCC(C(=O)O)CC3)ccc12 (stereo unspecified),inactive
3,c1ccc2c(c1)Cc1ccccc1-2,inactive
4,CC(C)(C)CC(C)(C)c1ccc(O)c(-n2nc3ccccc3n2)c1,inactive

# Target: Estrogen receptor (Homo sapiens) (UniProt P03372)
# Test: OT_ER_ERaERa_1440: Odyssey Thera (OT) 24-hour HEK293T Protein-Complementation Assay for Estrogen Receptor-alpha/-alpha Homodimer (AID 2283349);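 note: hits raise fluorescence above DMSO for agonists and antagonists alike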
# Summary of the method: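 Protein-fragment complementation between two human ERα ligand-binding domains (aa 310-547) in stably transfected HEK293T cells was monitored after 24 h treatment, using fluorescence intensity relative to vehicle controls.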
SMILES,outcome,AC50
CC(C)(C)c1cc(C(C)(C)C)c(O)c(C(C)(C)C)c1,inactive,–
CC(C)CCCCCCOC(=O)CCCCC(=O)OCCCCCCC(C)C,inactive,–
CC(O)C(=O)O (stereo unspecified),inactive,–
CC(C)(C)c1cccc(C(C)(C)C)c1O,inactive,–
Nc1cccc2c(N)cccc12,–,11.9 µM (active)
CC(=O)NC1(c2cccc(F)c2)CCN(CC[C@@]2(c3ccc(Cl)c(Cl)c3)CN(c3ccccc3)C(=O)CO2)CC1,inactive,–
COCC(C)OCC(C)O (stereo unspecified),inactive,–
CCc1ccc(CCOc2ccc(CC3SC(=O)NC3=O)cc2)nc1 (stereo unspecified),–,75.1 µM (active)
CC(O)CO (stereo unspecified),inactive,–
OCCC(F)(F)C(F)(F)C(F)(F)C(F)(F)C(F)(F)C(F)(F)F,inactive,–
COc1ccc([N+](=O)[O-])cc1N,inactive,–
CCCCCCCCC(=O)O,inactive,–

# Target: Bile acid receptor (Homo sapiens) (UniProt Q96RI1)
# Sequence (Q96RI1 whole entry, looked up): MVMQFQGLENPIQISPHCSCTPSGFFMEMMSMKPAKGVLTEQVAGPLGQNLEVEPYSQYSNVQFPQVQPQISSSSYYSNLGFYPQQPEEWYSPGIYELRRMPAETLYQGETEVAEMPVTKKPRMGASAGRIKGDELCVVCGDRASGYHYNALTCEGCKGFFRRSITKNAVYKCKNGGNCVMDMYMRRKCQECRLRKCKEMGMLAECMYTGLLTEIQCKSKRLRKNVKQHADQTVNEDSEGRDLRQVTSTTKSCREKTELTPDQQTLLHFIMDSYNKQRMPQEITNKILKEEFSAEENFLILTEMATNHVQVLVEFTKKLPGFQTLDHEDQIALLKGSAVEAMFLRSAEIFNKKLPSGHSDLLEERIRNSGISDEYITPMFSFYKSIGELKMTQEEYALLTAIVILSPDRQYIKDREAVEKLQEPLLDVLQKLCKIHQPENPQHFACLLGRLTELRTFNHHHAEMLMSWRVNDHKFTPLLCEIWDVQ
# Test: NVS_NR_hFXR_Antagonist: NovaScreen (NVS) Nuclear Receptor Binding Assay for human Farnesoid X Receptor Antagonism (FXR) (AID 2283350)
# Summary of the method: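 Cell-free TR-FRET ligand-binding read-out on human FXR (NR1H4) in antagonist mode, measured 1 h after dosing. Primary screen in duplicate at 25 uM, actives retested in concentration series; signal loss scored versus DMSO.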
row,SMILES,outcome
1,CC(C)CCCCCCOC(=O)CCCCC(=O)OCCCCCCC(C)C,inactive
2,CCCCC(CC)COC(=O)CCCCC(=O)OCC(CC)CCCC (stereo unspecified),inactive
3,O=C(OCCOCCOC(=O)c1ccccc1)c1ccccc1,inactive
4,CC(O)CO (stereo unspecified),inactive

# Target: Estrogen receptor (Homo sapiens) (UniProt P03372)
# Test: OT_ER_ERaERa_0480: Odyssey Thera (OT) 8-hour HEK293T Protein-Complementation Assay for Estrogen Receptor-alpha/-alpha Homodimer (AID 2283351);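 note: rise in fluorescence from reassembled reporter fragments on ERα LBD homodimer in nucleus or whole cell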
# Summary of the method: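 HEK293T, stable ERα LBD (aa 310-547) PCA homodimer; 8 h compound exposure; fluorescence intensity, laser scanning cytometer; positive fitting direction, DMSO baseline.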
SMILES,outcome,AC50
CC(C)(C)c1cc(C(C)(C)C)c(O)c(C(C)(C)C)c1,inactive,–
CC(C)CCCCCCOC(=O)CCCCC(=O)OCCCCCCC(C)C,inactive,–
CC[C@H](C)[C@@H](C(=O)O)n1sc2ccccc2c1=O,inactive,–
Oc1cccc(O)c1,inactive,–
NC(=O)N(O)[C@@H]1C=C[C@H](Oc2cccc(Oc3ccc(F)cc3)c2)C1,inactive,–
CCc1nn(C2CCCCC2)c2cc(C3(C#N)CCC(C(=O)O)CC3)ccc12 (stereo unspecified),inactive,–
CCCCCCCC(=O)O,inactive,–
CCCCCCCCOC(=O)CCCCCCCCC(=O)OCCCCCCCC,inactive,–
c1ccc2c(c1)Cc1ccccc1-2,inactive,–
CC(C)(C)c1ccc(O)c(C(C)(C)C)c1,inactive,–
COC(=O)CCCCC(=O)OC,inactive,–
CC(=O)CC(C)(C)O,inactive,–
CC(C)(C)CC(C)(C)c1ccc(O)c(-n2nc3ccccc3n2)c1,inactive,–
CC(O)C(=O)O (stereo unspecified),inactive,–
c1ccc2c(c1)ccc1ccccc12,inactive,–
CC(C)(C)c1cccc(C(C)(C)C)c1O,inactive,–

SMILES,outcome,AC50
CCCCCCCCCCCCCCCS(=O)(=O)Oc1ccccc1,inactive,–
CCCCCCC(=O)O,inactive,–
CCCCC(CC)COC(=O)CCCCC(=O)OCC(CC)CCCC (stereo unspecified),inactive,–
Nc1cccc2c(N)cccc12,inactive,–
CC(=O)NC1(c2cccc(F)c2)CCN(CC[C@@]2(c3ccc(Cl)c(Cl)c3)CN(c3ccccc3)C(=O)CO2)CC1,inactive,–
CCc1ccc(CCOc2ccc(CC3SC(=O)NC3=O)cc2)nc1 (stereo unspecified),–,76.7 µM (active)
CCCCOCCO,inactive,–
O=C(OCCOCCOC(=O)c1ccccc1)c1ccccc1,inactive,–
CC(O)CO (stereo unspecified),inactive,–
OCCC(F)(F)C(F)(F)C(F)(F)C(F)(F)C(F)(F)C(F)(F)F,inactive,–
CCOC(=O)CC(O)(CC(=O)OCC)C(=O)OCC,inactive,–
COc1ccc([N+](=O)[O-])cc1N,inactive,–
N#C[C@@H]1CC(F)(F)CN1C(=O)CNC1CC2CCC(C1)N2c1ncccn1 (stereo partly specified),inactive,–
CCCCCCCCC(=O)O,inactive,–
Cc1ccc(S(=O)(=O)O)c(C)c1,inactive,–

# Target: Estrogen receptor (Homo sapiens) + Estrogen receptor beta (Homo sapiens) (UniProt P03372+Q92731)
# Sequence (P03372 whole entry, looked up): as the sequence (P03372 whole entry, looked up, the tested form may be a part) above
# Sequence (Q92731 whole entry, looked up): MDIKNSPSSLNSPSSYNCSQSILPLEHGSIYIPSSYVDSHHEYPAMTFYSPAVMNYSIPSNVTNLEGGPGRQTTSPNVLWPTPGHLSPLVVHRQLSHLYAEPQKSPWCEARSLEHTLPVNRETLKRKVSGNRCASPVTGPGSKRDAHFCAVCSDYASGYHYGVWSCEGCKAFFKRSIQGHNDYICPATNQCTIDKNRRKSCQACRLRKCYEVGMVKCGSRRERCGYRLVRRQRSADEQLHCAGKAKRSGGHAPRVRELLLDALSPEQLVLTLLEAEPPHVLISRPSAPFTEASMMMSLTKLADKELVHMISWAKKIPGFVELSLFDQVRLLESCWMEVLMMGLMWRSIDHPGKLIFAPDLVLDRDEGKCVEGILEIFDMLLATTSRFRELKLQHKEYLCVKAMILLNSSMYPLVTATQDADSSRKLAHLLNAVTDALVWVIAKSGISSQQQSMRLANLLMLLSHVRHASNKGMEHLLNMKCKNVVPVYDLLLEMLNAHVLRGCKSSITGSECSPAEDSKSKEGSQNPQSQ
# Test: OT_ER_ERaERb_0480: Odyssey Thera (OT) 8-hour HEK293T Protein-Complementation Assay for Estrogen Receptor-alpha/-beta Heterodimer (AID 2283352)
# Summary of the method: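 Compound added to HEK293T cells carrying split-reporter-tagged ER-alpha and ER-beta LBDs, incubated 8 hours, then imaged by laser scanning cytometer. Signal rise in nucleus, or nucleus and cytoplasm, over vehicle was fitted in the positive direction.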
SMILES,AC50,outcome
CC(C)(C)c1cc(C(C)(C)C)c(O)c(C(C)(C)C)c1,50 µM (active),–
CC[C@H](C)[C@@H](C(=O)O)n1sc2ccccc2c1=O,–,inactive
Oc1cccc(O)c1,–,inactive
NC(=O)N(O)[C@@H]1C=C[C@H](Oc2cccc(Oc3ccc(F)cc3)c2)C1,–,inactive
CCc1nn(C2CCCCC2)c2cc(C3(C#N)CCC(C(=O)O)CC3)ccc12 (stereo unspecified),–,inactive
CCCCCCCC(=O)O,–,inactive
CCCCCCCCOC(=O)CCCCCCCCC(=O)OCCCCCCCC,–,inactive
c1ccc2c(c1)Cc1ccccc1-2,–,inactive
CC(=O)CC(C)(C)O,–,inactive
CC(C)(C)CC(C)(C)c1ccc(O)c(-n2nc3ccccc3n2)c1,–,inactive
CCCCCCCCCCCCCCCS(=O)(=O)Oc1ccccc1,–,inactive
CCCCC(CC)COC(=O)CCCCC(=O)OCC(CC)CCCC (stereo unspecified),–,inactive
Nc1cccc2c(N)cccc12,–,inactive
COCC(C)OCC(C)O (stereo unspecified),–,inactive
CCc1ccc(CCOc2ccc(CC3SC(=O)NC3=O)cc2)nc1 (stereo unspecified),–,inactive
OCCC(F)(F)C(F)(F)C(F)(F)C(F)(F)C(F)(F)C(F)(F)F,–,inactive
CCOC(=O)CC(O)(CC(=O)OCC)C(=O)OCC,–,inactive
COc1ccc([N+](=O)[O-])cc1N,–,inactive
N#C[C@@H]1CC(F)(F)CN1C(=O)CNC1CC2CCC(C1)N2c1ncccn1 (stereo partly specified),–,inactive
CCCCCCCCC(=O)O,–,inactive
